Columns and labels:
Assay in all cases: log2 ratio of Biotin-Ahx-Ub-VS probe labelling (fragment/DMSO); higher = less target engagement (more negative = stronger competition), active = hit call of the paper (q ≤ 0.05, log2 ratio ≤ -1)
Conditions in all cases: compound concentration: 200 uM; treatment time: 3 h
OTUD6B = target: T1, OTUD6B (UniProt Q8N6M0)
T1 sequence (whole entry): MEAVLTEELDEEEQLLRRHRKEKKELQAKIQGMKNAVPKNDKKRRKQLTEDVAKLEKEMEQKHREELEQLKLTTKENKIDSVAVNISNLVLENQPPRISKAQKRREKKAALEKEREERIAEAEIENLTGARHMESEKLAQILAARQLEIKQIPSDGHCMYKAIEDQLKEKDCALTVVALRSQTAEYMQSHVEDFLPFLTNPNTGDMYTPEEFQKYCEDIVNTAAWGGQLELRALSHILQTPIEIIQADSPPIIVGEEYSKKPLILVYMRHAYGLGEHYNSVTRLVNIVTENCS
Procedure, shortened: (§1)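 Fragment (200 µM) or vehicle was incubated for 3 h with triplicate HEK293T lysate samples of 495 µg, which were then treated with Biotin-Ahx-Ub-VS at 0.5 µM final for 1 h. Labelled DUBs were enriched on NeutrAvidin, digested with LysC and trypsin, and analysed by diaPASEF LC-MS/MS. Values are average log2 fragment/vehicle ratios from an unpaired t-test on global-median-normalised Spectronaut label-free quantities, using proteins with ≥2 unique peptides.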

OTUD7B = target: T2, OTUD7B (UniProt Q6GQQ9)
T2 sequence (whole entry): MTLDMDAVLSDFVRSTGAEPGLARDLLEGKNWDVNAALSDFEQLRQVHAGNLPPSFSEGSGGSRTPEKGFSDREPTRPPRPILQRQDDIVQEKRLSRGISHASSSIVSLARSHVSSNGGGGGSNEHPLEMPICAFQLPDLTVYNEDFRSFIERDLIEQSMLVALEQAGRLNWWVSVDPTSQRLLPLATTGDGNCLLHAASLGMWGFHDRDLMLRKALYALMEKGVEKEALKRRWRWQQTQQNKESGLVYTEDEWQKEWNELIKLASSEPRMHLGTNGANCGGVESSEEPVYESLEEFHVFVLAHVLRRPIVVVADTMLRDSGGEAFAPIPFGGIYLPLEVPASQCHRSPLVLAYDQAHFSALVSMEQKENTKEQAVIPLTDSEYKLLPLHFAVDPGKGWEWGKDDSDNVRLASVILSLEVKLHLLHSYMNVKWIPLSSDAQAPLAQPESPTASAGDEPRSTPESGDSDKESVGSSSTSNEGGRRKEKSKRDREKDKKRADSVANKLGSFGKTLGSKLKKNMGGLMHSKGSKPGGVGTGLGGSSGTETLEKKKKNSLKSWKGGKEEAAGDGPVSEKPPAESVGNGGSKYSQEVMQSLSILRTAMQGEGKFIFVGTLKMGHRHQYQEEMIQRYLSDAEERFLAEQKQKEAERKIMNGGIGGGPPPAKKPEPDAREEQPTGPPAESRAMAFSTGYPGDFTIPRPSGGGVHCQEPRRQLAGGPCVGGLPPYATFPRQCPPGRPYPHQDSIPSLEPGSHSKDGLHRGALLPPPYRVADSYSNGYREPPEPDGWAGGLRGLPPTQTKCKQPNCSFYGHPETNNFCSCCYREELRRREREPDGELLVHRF
Procedure, shortened: as §1

PRPF8 = PRPF8 (UniProt Q6P2Q9)
Procedure, shortened: as §1

PSMD7 = target: T3, PSMD7 (UniProt P51665)
T3 sequence (whole entry): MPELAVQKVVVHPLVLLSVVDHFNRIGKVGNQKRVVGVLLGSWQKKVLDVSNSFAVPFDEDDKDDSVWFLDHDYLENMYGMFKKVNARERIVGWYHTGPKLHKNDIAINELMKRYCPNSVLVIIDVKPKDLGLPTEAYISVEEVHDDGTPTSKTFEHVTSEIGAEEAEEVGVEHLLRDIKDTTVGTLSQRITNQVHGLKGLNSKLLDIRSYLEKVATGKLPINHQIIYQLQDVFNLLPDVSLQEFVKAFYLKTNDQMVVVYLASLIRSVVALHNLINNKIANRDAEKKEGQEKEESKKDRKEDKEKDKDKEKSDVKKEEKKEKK
Procedure, shortened: as §1

UCHL1 = UCHL1 (UniProt P09936)
UCHL1, sequence (P09936 whole entry, looked up): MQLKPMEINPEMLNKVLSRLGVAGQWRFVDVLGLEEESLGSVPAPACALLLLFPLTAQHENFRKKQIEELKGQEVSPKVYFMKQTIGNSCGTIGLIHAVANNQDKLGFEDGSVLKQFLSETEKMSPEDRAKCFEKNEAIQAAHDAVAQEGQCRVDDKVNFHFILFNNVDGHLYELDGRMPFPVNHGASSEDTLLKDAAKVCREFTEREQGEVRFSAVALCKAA
Procedure, shortened: as §1

UCHL3 = target: T4, UCHL3 (UniProt P15374)
T4 sequence (whole entry): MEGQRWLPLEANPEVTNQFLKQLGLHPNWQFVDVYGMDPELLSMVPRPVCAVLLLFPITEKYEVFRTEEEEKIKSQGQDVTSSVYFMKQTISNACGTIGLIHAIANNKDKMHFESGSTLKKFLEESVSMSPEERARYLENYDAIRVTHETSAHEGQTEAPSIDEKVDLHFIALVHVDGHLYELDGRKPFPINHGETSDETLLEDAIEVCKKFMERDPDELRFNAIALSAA
Procedure, shortened: as §1

UCHL5 = target: T5, UCHL5 (UniProt Q9Y5K5)
T5 sequence (whole entry): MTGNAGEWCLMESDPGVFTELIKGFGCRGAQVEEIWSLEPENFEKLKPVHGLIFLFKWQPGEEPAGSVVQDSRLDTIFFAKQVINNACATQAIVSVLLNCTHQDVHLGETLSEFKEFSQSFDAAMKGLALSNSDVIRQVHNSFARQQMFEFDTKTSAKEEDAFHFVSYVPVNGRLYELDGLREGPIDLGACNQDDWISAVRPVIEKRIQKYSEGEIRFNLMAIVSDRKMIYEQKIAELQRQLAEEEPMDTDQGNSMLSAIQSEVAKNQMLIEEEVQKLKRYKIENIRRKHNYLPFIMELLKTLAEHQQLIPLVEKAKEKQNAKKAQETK
Procedure, shortened: as §1

USP10 = USP10 (UniProt Q14694)
USP10, sequence (Q14694 whole entry): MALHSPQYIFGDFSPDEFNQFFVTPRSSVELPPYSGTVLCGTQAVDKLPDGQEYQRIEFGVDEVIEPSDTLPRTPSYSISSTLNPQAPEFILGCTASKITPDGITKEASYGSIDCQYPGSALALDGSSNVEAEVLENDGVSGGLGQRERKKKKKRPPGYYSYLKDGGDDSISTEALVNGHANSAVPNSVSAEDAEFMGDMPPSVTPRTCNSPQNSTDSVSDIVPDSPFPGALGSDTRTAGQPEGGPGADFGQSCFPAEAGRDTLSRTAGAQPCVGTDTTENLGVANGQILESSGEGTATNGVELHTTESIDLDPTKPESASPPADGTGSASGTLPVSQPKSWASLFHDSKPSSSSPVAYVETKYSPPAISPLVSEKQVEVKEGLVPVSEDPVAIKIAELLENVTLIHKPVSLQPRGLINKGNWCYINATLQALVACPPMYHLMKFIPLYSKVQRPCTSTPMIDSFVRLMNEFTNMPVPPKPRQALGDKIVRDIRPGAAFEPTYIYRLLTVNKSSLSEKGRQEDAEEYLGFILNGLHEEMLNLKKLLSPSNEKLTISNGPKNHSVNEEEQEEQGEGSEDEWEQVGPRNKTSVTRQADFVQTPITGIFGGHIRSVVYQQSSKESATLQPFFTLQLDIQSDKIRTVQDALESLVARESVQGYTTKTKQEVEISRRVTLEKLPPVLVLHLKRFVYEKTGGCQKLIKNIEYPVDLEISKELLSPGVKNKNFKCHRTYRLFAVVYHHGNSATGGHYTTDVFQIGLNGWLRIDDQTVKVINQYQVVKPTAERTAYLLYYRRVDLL
Procedure, shortened: as §1

USP15 = target: T6, USP15 (UniProt Q9Y4E8)
T6 sequence (whole entry): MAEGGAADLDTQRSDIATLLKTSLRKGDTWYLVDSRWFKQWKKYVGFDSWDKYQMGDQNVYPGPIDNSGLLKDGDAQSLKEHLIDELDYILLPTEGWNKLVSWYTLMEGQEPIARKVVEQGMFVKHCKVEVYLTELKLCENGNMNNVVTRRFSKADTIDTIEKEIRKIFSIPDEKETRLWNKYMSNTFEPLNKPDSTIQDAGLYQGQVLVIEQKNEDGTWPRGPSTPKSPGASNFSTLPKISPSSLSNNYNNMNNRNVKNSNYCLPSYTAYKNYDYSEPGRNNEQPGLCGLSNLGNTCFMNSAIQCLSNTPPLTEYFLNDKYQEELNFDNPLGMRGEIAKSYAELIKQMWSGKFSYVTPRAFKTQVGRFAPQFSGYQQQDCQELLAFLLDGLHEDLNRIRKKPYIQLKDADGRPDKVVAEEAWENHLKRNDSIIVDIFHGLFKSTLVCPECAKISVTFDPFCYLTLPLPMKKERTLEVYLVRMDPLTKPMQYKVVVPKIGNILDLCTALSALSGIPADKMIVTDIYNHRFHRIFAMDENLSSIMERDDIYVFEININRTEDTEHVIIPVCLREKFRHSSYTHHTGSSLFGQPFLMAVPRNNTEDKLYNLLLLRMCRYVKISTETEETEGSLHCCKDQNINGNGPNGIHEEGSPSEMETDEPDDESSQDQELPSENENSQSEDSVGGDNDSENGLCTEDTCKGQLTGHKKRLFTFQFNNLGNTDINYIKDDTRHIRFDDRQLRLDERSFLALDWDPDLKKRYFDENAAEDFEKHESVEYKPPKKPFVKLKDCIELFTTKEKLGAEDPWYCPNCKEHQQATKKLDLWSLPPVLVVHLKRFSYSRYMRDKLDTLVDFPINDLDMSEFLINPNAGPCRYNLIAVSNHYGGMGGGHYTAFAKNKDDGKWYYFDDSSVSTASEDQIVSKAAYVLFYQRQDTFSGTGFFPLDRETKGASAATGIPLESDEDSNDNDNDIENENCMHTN
Procedure, shortened: as §1

USP16 = USP16 (UniProt Q9Y5T5)
USP16, sequence (Q9Y5T5 whole entry, looked up): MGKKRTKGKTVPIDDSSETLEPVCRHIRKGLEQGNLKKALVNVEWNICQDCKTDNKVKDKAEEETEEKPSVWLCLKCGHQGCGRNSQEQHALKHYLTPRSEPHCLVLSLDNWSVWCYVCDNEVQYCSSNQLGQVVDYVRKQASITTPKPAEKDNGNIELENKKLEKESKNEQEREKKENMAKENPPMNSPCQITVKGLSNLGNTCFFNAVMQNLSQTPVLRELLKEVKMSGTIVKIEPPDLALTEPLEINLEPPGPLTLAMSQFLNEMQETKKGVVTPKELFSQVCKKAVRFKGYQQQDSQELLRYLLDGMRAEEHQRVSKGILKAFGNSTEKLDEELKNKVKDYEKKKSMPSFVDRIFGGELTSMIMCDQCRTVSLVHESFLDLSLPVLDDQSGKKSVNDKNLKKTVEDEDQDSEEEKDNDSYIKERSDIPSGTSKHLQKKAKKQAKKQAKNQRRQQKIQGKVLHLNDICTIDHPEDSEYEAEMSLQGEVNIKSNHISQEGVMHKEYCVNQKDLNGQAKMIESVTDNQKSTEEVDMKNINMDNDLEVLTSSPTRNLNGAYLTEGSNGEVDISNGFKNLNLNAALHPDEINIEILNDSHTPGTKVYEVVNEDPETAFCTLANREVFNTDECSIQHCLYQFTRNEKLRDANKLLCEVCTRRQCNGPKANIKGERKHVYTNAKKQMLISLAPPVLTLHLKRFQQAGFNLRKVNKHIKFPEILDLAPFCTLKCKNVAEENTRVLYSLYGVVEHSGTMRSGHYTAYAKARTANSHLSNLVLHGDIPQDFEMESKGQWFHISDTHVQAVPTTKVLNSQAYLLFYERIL
Procedure, shortened: as §1

Measured: log2 ratio of Biotin-Ahx-Ub-VS probe labelling

CNC(=O)Cn1cc(NC(=O)CCl)cn1
inactive: OTUD6B -0.476 | OTUD7B -0.454 | PRPF8 1e-05 | PSMD7 -0.0882 | UCHL3 0.189 | UCHL5 -0.399 | USP10 -0.209 | USP15 -0.375 | USP16 -0.148
active: UCHL1 -1.59

Reference: the supplement of paper PMC11732987, “Enantioselective OTUD7B fragment discovery through chemoproteomics screening and high-throughput optimisation” (Communications Chemistry, 2025)
